An excerpt weighted towards active compounds, which were near 1.8% of everything screened.
IkB signaling = IkB Signaling. ABC-DLBCL IkBa-CBG/CBR dual luciferase ratio, 4 h; response scale: scaled: untreated 0%, proteasome inhibitor 100%. Potency, µM (top dose mostly 57.1 µM), without a hit: at the top dose IkBa stabilization activation. hit rate 0.04% among 110,000. AID 445, 2006; active = well fitted curve in the direction sought with a large enough effect in the signal ratio, not every such curve was filed as active; inconclusive = small, poorly fitted or top-dose-only effect, or a change in a side signal; the % refers to the signal ratio;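 note: the direction sought is a rising ratio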
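Curves were fitted separately to fusion (green), unfused (red) and ratio luminescence, then classed by r2, magnitude and activity. Cells: OCI-Ly3, 4 h compound plus doxycycline at 37C; 10 uM MG-132 defined full response.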
Imprint erasure = qHTS Assay for Compounds that Induce Erasure of Genomic Imprints; mouse ES Peg3-LacZ reporter, beta-gal luminescence, 40 h; Potency, µM (titrated, usually from 60.7 µM), inactives show top-dose activity change, positive = activation, actives largely listed as activators; hit rate 0.02% among 110,000; AID 1948, 2009
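Imprint erasure is scored as LacZ activity from the silenced maternal Peg3 allele in feeder-free female ES cells cultured 40 h with LIF. Luminescence is normalized to in-plate negative controls and fitted to the Hill equation.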
p53ts 39C kill = qHTS Screen for Compounds that Selectively Target Cancer Cells with p53 Mutations: Cytotoxicity of p53ts Cells at the Nonpermissive Temperature. AID 902, 2007. H1299-p53A138V viability at 39C, ATP luminescence, 24 h. Potency, µM (series often up to 46.1 µM), inactives show at the top dose activity change, negative = cell killing, most hits filed as cytotoxic. hit rate 1.5% among 130,000; note: % is set by controls: 0 for no effect and ±100 for the full control effect; nearly all actives have a fitted effect of over 55% in size
p53ts 32C kill = qHTS Screen for Compounds that Selectively Target Cancer Cells with p53 Mutations: Cytotoxicity of p53ts Cells at the Permissive Temperature | H1299-p53A138V at 32C, ATP luminescence viability, 24 h | Potency, µM (top dose mostly 46.1 µM), inactives show top-dose activity change, negative = cytotoxicity, hits mostly cytotoxic | hit rate 0.93% among 130,000;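 note: 0% = DMSO and -100% = full killing by reference compound; nearly all actives have a fitted effect of over 55% in size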
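ATP-content luminescence (ATPlite) read-out after 24 h compound exposure at 32C in H1299-p53A138V cells (600/well). Tested up to 46 uM. Normalized to DMSO (0%) and 100 uM tamoxifen (100% killing); Hill-fit AC50.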
* marks the source's active call; other numbers are inactive results; ! = a repeat was not active; [ ] = another dose, or the depositor's remark. Unless noted, calls come from the whole dose curve; as a rule, active = well fitted curve in the direction sought with a large enough effect; inconclusive = small, poorly fitted or top-dose-only effect, or another doubt; inactive = no such curve, though single readings can be large; an effect the other way counts as inactive or inconclusive. Potency is the fitted concentration of half-maximal effect.

COc1ccc2c(c1O)-c1cccc3c1[C@H](C2)N(C)CC3 was read as IkB signaling 0%, p53ts 39C kill -4% and p53ts 32C kill -10%.
CCCCCCCCCOc1ccc2[nH]cc(CCN)c2c1 was read as IkB signaling inconclusive, Imprint erasure -34%, p53ts 39C kill 32µM* and p53ts 32C kill inconclusive.
`COc1ccc2[nH]cc(CCN)c2c1` gave IkB signaling 0%, Imprint erasure -18%, p53ts 39C kill 6% and p53ts 32C kill 8%.
`COC(=O)/C(C)=C\CC12OC(C)(C)C3CC(C=C4C(=O)c5c(OC)c6c(c(CC=C(C)C)c5OC431)OC(C)(CCC=C(C)C)C=C6)C2=O` (stereo unspecified) gave Imprint erasure -42%, p53ts 39C kill 6.3µM* and p53ts 32C kill 4µM*.
`CN1CC[C@]2(C)c3cc(O)ccc3N(C)[C@@H]12` gave IkB signaling inconclusive, Imprint erasure -5%[16.8 µM], p53ts 39C kill 25µM* and p53ts 32C kill 20µM*.
Screening Cc1nc2cc(C(F)(F)F)ccc2n1C1CCN(Cc2nnnn2Cc2cccs2)CC1 returned IkB signaling 3%, Imprint erasure -14%, p53ts 39C kill -7% and p53ts 32C kill -3%.
`CN1CC[C@@]2(C)c3cc(O)ccc3N(C)C12` (stereo partly specified) gave Imprint erasure -64%.
Screening CCn1nc(-c2ccccc2)nc2c(=O)n(C)c(=O)nc1-2 returned IkB signaling inconclusive, Imprint erasure -98%, p53ts 39C kill 4µM* and p53ts 32C kill 0.63µM*.
`CC[C@H]1[C@@H]2C[C@@H]3[C@@H]4N(C)c5ccccc5[C@@]45C[C@@H]([C@H]2[C@@H]5O)N3[C@@H]1O` gave IkB signaling 0%[11.4 µM].
Screening CCn1nc(-c2cccs2)nc2c(=O)n(C)c(=O)nc1-2 returned IkB signaling inconclusive, Imprint erasure -94%, p53ts 39C kill 4µM* and p53ts 32C kill 2µM*.
`C=C[C@@H]1CN2CC[C@H]1C[C@H]2[C@@H](O)c1ccnc2ccccc12` gave IkB signaling 2%[11.4 µM].
Screening C[C@@H](Cc1ccc2c(c1)OC(C(=O)O)(C(=O)O)O2)NC[C@H](O)c1cccc(Cl)c1 returned IkB signaling -3%, p53ts 39C kill 11% and p53ts 32C kill -9%.
COc1cc2c(cc1O)CCN[C@H]2C was read as IkB signaling -1%[11.4 µM].
Screening Cc1nc(-c2ccc(-c3ccc(C(=O)N4CCc5cc6c(cc54)C4(CCN(C)CC4)CO6)cc3)c(C)c2)no1 returned IkB signaling inconclusive, Imprint erasure -36%, p53ts 39C kill 10µM* and p53ts 32C kill 16µM*.
For C=C(C)[C@H]1[C@H]2OC(=O)[C@@H]1[C@]1(O)C[C@H]3O[C@]34C(=O)O[C@H]2[C@]14C the results were IkB signaling 0%[11.4 µM].
For CC(C)[C@@]1(NC(=O)[C@@H]2C[C@H]3c4cccc5[nH]cc(c45)C[C@@H]3N(C)C2)O[C@@]2(O)[C@H]3CCCN3C(=O)[C@H](Cc3ccccc3)N2C1=O the results were IkB signaling inconclusive, Imprint erasure -4%, p53ts 39C kill 32µM*! and p53ts 32C kill inconclusive.
`C=C[C@@H]1CN2CC[C@H]1CC2[C@H](O)c1ccnc2ccccc12` (stereo partly specified) gave Imprint erasure 7%[10.9 µM].
Screening CCCCCCCCCCCCCC(=O)O[C@H]1[C@@H](C)[C@@]2(O)[C@@H](C=C(CO)C[C@]3(O)C(=O)C(C)=C[C@@H]23)C2C(C)(C)[C@]21OC(C)=O (stereo partly specified) returned IkB signaling inconclusive, p53ts 39C kill 16µM* and p53ts 32C kill inconclusive.
O=C(O)[C@H]1CCN1 was read as IkB signaling 4%, p53ts 39C kill 6% and p53ts 32C kill 6%.
CCCCCCn1c(O)c(C=NC2CCCCC2N)c(=O)[nH]c1=O (stereo unspecified) was read as IkB signaling 1%, Imprint erasure -47%, p53ts 39C kill 5µM* and p53ts 32C kill 4µM*.
Cc1oc2ccc(O)c(CN3CCCCCC3)c2c1C(=O)Nc1cccc(Cl)c1C was read as IkB signaling inconclusive, Imprint erasure -14%[10.9 µM], p53ts 39C kill 16µM* and p53ts 32C kill -11%.
For N[C@H](Cc1c[nH]c2ccccc12)P(=O)(O)O the results were IkB signaling 0%[11.4 µM], Imprint erasure 0.63µM*, p53ts 39C kill 3%[9.22 µM] and p53ts 32C kill -1%[9.22 µM].
For CNc1ccc2oc(C[C@H]3O[C@]4(CC[C@H]3C)O[C@H]([C@H](C)C(=O)c3ccc[nH]3)[C@H](C)C[C@H]4C)nc2c1C(=O)O the results were IkB signaling inconclusive, Imprint erasure -28%, p53ts 39C kill 3.2µM* and p53ts 32C kill 4µM*.
For CCCC[N+]1(C)[C@@H]2CC(OC(=O)[C@@H](CO)c3ccccc3)C[C@H]1[C@H]1O[C@H]12 (stereo partly specified) the results were IkB signaling 5%, p53ts 39C kill 3% and p53ts 32C kill -5%.
Screening O=C(NCCc1ccc(Cl)cc1)c1ccc(Nc2nc3ccccc3n3nnnc23)cc1 returned IkB signaling inconclusive, Imprint erasure -5%[10.9 µM], p53ts 39C kill 7.9µM* and p53ts 32C kill inconclusive.
CC[C@@H]1CN2CC[C@@H]1C[C@H]2[C@@H](O)c1ccnc2ccc(OC)cc12 was read as IkB signaling -1%[11.4 µM].
